Test results as given in PubChem BioAssay (NCATS).
Where “and” joins values, the source holds several entries; their conditions need not be identical. Identical values can stand only once. Results filed as inconclusive are left out. A call without a number means that no potency is given here. Calls of active or inactive are those of the source. Calls follow the shape of the dose curve; as a rule, active = well fitted curve in the direction sought with a large enough effect; inconclusive = small, poorly fitted or top-dose-only effect, or another doubt; inactive = no such curve, though single readings can be large; an effect the other way counts as inactive or inconclusive.

Key:
[1] = qHTS Screen of the MIPE 4.0 Collection Against Ewings Sarcoma (TC32) (AID 1259256); conditions: TC32 Ewing sarcoma viability, CellTiter-Glo, 48 h; series mostly up to 45.8 µM; also: nearly all actives have a fitted effect of over 45% in size
How it was run: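 After a 4 h attachment period in RPMI/5% FBS, cells were pin-dosed with test compounds; DMSO served as negative and 9.2 uM bortezomib (final) as positive control. Luminescent CellTiter-Glo signal at 48 h defined viability.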

[2] = P-glycoprotein substrates identified in KB-3-1 adenocarcinoma cell line, qHTS therapeutic library screen (AID 1346986); conditions: KB-3-1 parental cells viability, CellTiter-Glo, 72 h; series mostly up to 44.5 µM; also: nearly all actives have a fitted effect of over 60% in size;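 also: potency is for cytotoxicity meaning loss of cell viability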
How it was run: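 Counter-screen: cherry-picked hits retested in the KB pair and in HEK-293 pcDNA/MDR-19 cells ± tariquidar. Primary screen used 72 h CellTiter-Glo viability in KB-3-1 and KB-8-5-11.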

[3] = P-glycoprotein substrates identified in KB-8-5-11 adenocarcinoma cell line, qHTS therapeutic library screen (AID 1346987); conditions: KB-8-5-11 (P-gp overexpressing) viability, CellTiter-Glo, 72 h; series mostly up to 44.5 µM; also: nearly all actives have a fitted effect of over 65% in size
How it was run: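 P-gp-mediated resistance screen: KB-8-5-11 cells treated 72 h with compounds in dose-response. CellTiter-Glo viability.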

[4] = qHTS of pediatric cancer cell lines to identify multiple opportunities for drug repurposing: Primary screen for TC32 cells (AID 1347089); conditions: TC32 Ewing sarcoma viability, CellTiter-Glo luminescence, 48 h; series mostly up to 45.8 µM; also: nearly all actives have a fitted effect of over 60% in size
How it was run: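 Luminescent CellTiter-Glo read-out of metabolically active TC32 cells after 48 h compound exposure. Primary: MIPE 11-point, 0.78 nM–46 µM; NPC 8-point, 0.59 nM–46 µM. Confirmatory: 11-point dilutions.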

[5] = NS1 protein of Zika virus - qHTS assay to identify small molecule inhibitors in human HEK 293 cells (AID 1347053); conditions: HEK293 ZIKV MR766 infection, NS1 TR-FRET, 24 h; series mostly up to 46.1 µM; also: nearly all actives have a fitted effect of over 55% in size
How it was run: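 HEK 293; 20 h pre-culture, 37 C/5% CO2; cpd 1 h pre-infection; ZIKV MR766, MOI = 0.5, 24 h, 37 C; TR-FRET NS1 readout (two anti-NS1 Abs); norm. to no-virus vs infected.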

[6] = qHTS of pediatric cancer cell lines to identify multiple opportunities for drug repurposing: Primary screen for DAOY cells (AID 1347090); conditions: DAOY medulloblastoma viability, CellTiter-Glo luminescence, 48 h; series mostly up to 46 µM; also: nearly all actives have a fitted effect of over 55% in size
How it was run: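 Cell viability, CellTiter-Glo luminescence; 500-1,000 cells/well, 8- or 11-point titration, 48 h compound exposure at 37 degrees C, 5% CO2. Controls: DMSO neutral, bortezomib 2.3 µM final as positive.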
Potency is read from the fitted curve at half-maximal effect.

Row | Structure (SMILES) | Potency [1] | Potency [2] | Potency [3] | Potency [4] | Potency [5] | Potency [6]
1 | C[C@@H]1[C@H](C)CC[C@]2(C(=O)O)CC[C@]3(C)C(=CC[C@@H]4[C@@]5(C)C[C@@H](O)[C@H](O)[C@@](C)(CO)[C@H]5CC[C@]43C)[C@@H]12 | inactive | inactive | inactive | inactive |  | 
2 | CC(=O)O[C@]1(C(C)=O)CC[C@H]2[C@@H]3C=C(C)C4=CC(=O)CC[C@]4(C)[C@@H]3CC[C@@]21C | 5.26 µM (active) | inactive | inactive |  | inactive | 7.43 µM (active)
3 | NC(=O)c1ncn([C@@H]2O[C@H](CO)[C@@H](O)[C@@H]2O)c1N | inactive |  | inactive |  | inactive | 
4 | C[C@H](O)[C@@H]1C(=O)N2C(C(=O)O)=C(S[C@@H]3CN[C@H](CNS(N)(=O)=O)C3)[C@@H](C)[C@@H]12 | inactive | inactive | inactive | inactive |  | 
5 | Cc1ccccc1C(=O)Nc1ccc(C(=O)N2CCCC(O)c3cc(Cl)ccc32)c(C)c1 (stereo unspecified) | inactive | inactive | inactive | inactive |  | inactive
6 | N#CNC(=NCCCCCCOc1ccc(Cl)cc1)Nc1ccncc1 | inactive |  | 0.0042 µM (active) | 0.0033 µM (active) | inactive | 
7 | CCCCCCCCc1ccc(CCC(N)(CO)CO)cc1 | 18.7 µM (active) |  | 23.5 µM (active) |  | 9.35 µM (active) | 
8 | CCCNC(=O)[C@H]1O[C@H]1C(=O)N[C@H](C(=O)N1CCC[C@@H]1C(=O)OC)C(C)CC (stereo partly specified) | 5.26 µM (active) |  | inactive |  |  | 
9 | Cc1cnn(C)c1C(=O)Nc1cc(Nc2ccc3c(C=Cc4ccccn4)n[nH]c3c2)ccc1F | 20.9 µM (active) |  | 5.26 µM (active) |  |  | 
10 | COC1=C2C[C@@H](C)C[C@H](OC)[C@@H](O)[C@@H](C)C=C(C)[C@H](OC(N)=O)[C@@H](OC)C=CC=C(C)C(=O)NC(=CC1=O)C2=O | 0.296 µM (active) |  | 13.2 µM (active) |  |  | 
11 | c1cc(N[C@@H]2CCNC2)nc(-c2cnc3ccc(-c4cn[nH]c4)cn23)c1 | 23.5 µM (active) |  | inactive |  |  | 
12 | C=CC[C@@H]1C=C(C)C[C@H](C)C[C@H](OC)[C@H]2O[C@@](O)(C(=O)C(=O)N3CCCC[C@H]3C(=O)O[C@H](C(C)=C[C@@H]3CC[C@H](O)[C@H](OC)C3)[C@@H](C)[C@@H](O)CC1=O)[C@@H](C)C[C@@H]2OC | 1.48 µM (active) | inactive |  | inactive |  | inactive
13 | Oc1ccc([C@@H]2Oc3ccc(O)cc3[C@@H]3CCC[C@@H]32)cc1 | 9.35 µM (active) |  | 5.9 µM (active) and 5.8 µM (active) |  |  | 
14 | COc1cc(C)c(Sc2cnc(NC(=O)c3ccc(CNC(C)C(C)(C)C)cc3)s2)cc1C(=O)N1CCN(C(C)=O)CC1 (stereo unspecified) | 2.96 µM (active) | inactive | inactive |  |  | 18.7 µM (active)
15 | Cn1cc(-c2cnn3c(N)c(Br)c([C@H]4CCCNC4)nc23)cn1 | 0.187 µM (active) |  | inactive |  | 0.833 µM (active) | 
16 | CCOC(=O)[C@H](CCc1ccccc1)N[C@@H](C)C(=O)N1[C@@H](C(=O)O)C[C@H]2CCC[C@@H]21 | 16.6 µM (active) |  | 10.5 µM (active) |  |  | 
17 | C=CC(=O)N1CCc2ccc(-n3c(=O)ccc4cnc5ccc(-c6cnn(C)c6)cc5c43)cc21 | 3.32 µM (active) | 3.99 µM (active) |  | 9.3 µM (active) | 2.96 µM (active) | 5.9 µM (active)
18 | CC(=O)N1CCN(c2ccc(OCc3nn(C)c(C)c3-c3cccc4c(CCCOc5cccc6ccccc56)c(C(=O)O)n(Cc5cccnc5)c34)cc2)CC1 | 0.743 µM (active) | inactive | inactive |  | inactive | 0.118 µM (active)
19 | CCCNS(=O)(=O)Nc1ncnc(OCCOc2ncc(Br)cn2)c1-c1ccc(Br)cc1 | inactive | inactive | inactive | inactive |  | inactive
20 | O=C(O)c1ccc(Nc2ncc3c(n2)-c2ccc(Cl)cc2C(c2c(F)cccc2F)=NC3)cc1 | 0.59 µM (active) | 0.82 µM (active) |  |  | inactive | 
21 | Cc1cnc(Nc2ccc(N3CCN(C)CC3)cc2)nc1Nc1cccc(S(=O)(=O)NC(C)(C)C)c1 | 2.35 µM (active) | 3.26 µM (active) | 11.8 µM (active) and 7.31 µM (active) |  | 16.6 µM (active) | 14.8 µM (active)
22 | CC1=C(C(=O)Nc2cc3cn[nH]c3cc2F)C(c2ccc(Cl)cc2F)N=C(c2ccnc(Cl)c2)N1 (stereo unspecified) | 16.6 µM (active) | 20.6 µM (active) |  |  | inactive | inactive
23 | CC(C=CC(=O)NO)=C[C@@H](C)C(=O)c1ccc(N(C)C)cc1 | 0.332 µM (active) |  | 1.05 µM (active) |  | inactive | 
